These results are taken from the supplement of paper PMC6555819.

The assay has as its system PPARa:RXRa (NR concentration 270 nM, RXRa partner concentration 90 nM). Briefly: PBM binding z-score (relative to random genomic background probes); higher = stronger binding; sequences stand for … in GC…GCGATTGACAGCGTAGAATGAAGG
In outline: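 Random background probes are the reference for binding z-scores. These scores derive from regression-normalized fluorescence on custom Agilent 4×180K protein-binding microarrays incubated 1 h with ligand-free nuclear receptor dimers. Binding was detected with antibodies against each partner (one per run).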
ATCTCTAGGTAAAGATAGTTCGGTGAATGCAAAT: the PBM binding z-score was 0.121.

Sequence TCTAGCAGTCCAGAGGGTCACTCAAGAGGTACGG came in with a PBM binding z-score of 2.06.

CCTAGCAGGCCAATCTGGGACACTCAAGGCTTGA showed a PBM binding z-score of -0.0365.

In turn, TCTGACAGGTGAAGGTAACTCAGGTACGCAGTCG registered a PBM binding z-score of 1.14.

Sequence TATACAGGCTCAAAGGCCAGAGTACGAATGTCGA gave a PBM binding z-score of 0.221.

On to GGAACGAGGGCATTCGAGTTAATAGCATGGCGAT, for which the PBM binding z-score came out at 1.58.

CCTACTGGGCCAATGGTCATTGATTCCAATGCTC displayed a PBM binding z-score of 1.86.

GCTGCTAGGTCAACTGATGGTCGGCTAAAGCTCG gave a PBM binding z-score of 3.7.

Take ACTCGGAGGACCAAGGTCAGAGCTACGCCAGTGA: the PBM binding z-score stood at 1.79.

GGAACGAAGGCAAAGTTGATAGCATCTGTCGACG came in with a PBM binding z-score of 1.16.

Turning to GGAACGAGGGCATGCGAGTTGATAGCATGGCGAT, the PBM binding z-score came out at 1.35.

In turn, TCTTGTAGATCACGCAGGTTAAGAAAGCCTGAGT displayed a PBM binding z-score of 1.09.

On to TCTTGTAGAACAAGCAGGTTAAGAAAGCCTGAGT, for which the PBM binding z-score came out at 0.777.

In turn, AATACCGGGTCATCGTAGGCCAGAGTACGCACAG registered a PBM binding z-score of 5.4.

Consider CCTAGCAGGCCAATCTGAGTCACTCAAGGCTTGA, for which the PBM binding z-score is -0.513.

The sequence AGTCAAAGTTCATCTAGGTAAGGTAAGATATGCT gave a PBM binding z-score of 5.02.

Consider AGAACAAGGGCAATGAGTTGATAGCACGGGTGGC, for which the PBM binding z-score came to 0.573.

For the sequence CAAACTAGGGCACAGAGGTCAAAGTCCGTGCGTA, the PBM binding z-score came to 5.71.

Consider ATCGAAAGGTCGACGGGGTGAGTATACACCGTTT, for which the PBM binding z-score was found to be 4.57.

Take TAGCCGAGGTCATGGGCCAGTATACCACGCGAAC: the PBM binding z-score is 6.28.

As to TCTAGTTGGTCACGGAGGTAACACACGACGGGTA, the PBM binding z-score was determined as 1.02.

Sequence CCTACTGGGCCAGGGTCATTGATCAGTCAAAGCA registered a PBM binding z-score of 4.14.
